Screens: PubChem BioAssay, National Center for Advancing Translational Sciences (NCATS)
In the library only some 7.2% were active in any assay of this set; here they are far more common.
LASV entry inh = inhibitors of Lassa virus binding or cell entry; Lassa virus pseudotype entry inhibition, cell reporter; Potency, µM (top dose mostly 37.9 µM), for inactives: at the top dose activity change, negative = inhibition, usual class: inhibitors; 300,000 tested, 1.2% active; AID 540256; calls by dose curve; tested in HEK293 cells; note: nearly all actives have a fitted effect of over 50% in size
Sm TGR block = blocks Schistosoma mansoni thioredoxin glutathione reductase; AID 485364; purified TGR, DTNB reduction, TNB absorbance 405 nm; 360,000 tested, 3% active; Q962Y6; Potency, µM (doses to about 114 µM), for the others: at the top dose activity change, negative = inhibition, usual class: inhibitors; note: nearly all actives have a fitted effect of over 60% in size
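First, TGR (20 nM dispensed) and NADPH were mixed with compound. Second, a 15 min room-temperature incubation followed. Third, further NADPH and then DTNB were added to start the reaction. Finally, TNB absorbance was monitored kinetically.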
Marburg entry inh = blocks Marburg virus binding to or entry into cells; Marburg virus pseudotyped entry inhibition, cell reporter; Potency, µM (titrated, usually from 37.8 µM), for inactives: at the top dose activity change, negative = inhibition, usual class: inhibitors; 300,000 tested, 1.8% active; AID 540276; calls by dose curve; tested in HEK293 cells
RE007 growth inh = less growth of the S. pombe RE007 Vpr strain. AID 651644. Potency, µM (doses to about 92.2 µM), inactives show at the top dose activity change, negative = less growth, most hits filed as inhibitors. 360,000 tested, 0.21% active. S. pombe RE007 Vpr strain, BacTiter-Glo ATP luminescence, 24 h; active = well fitted falling curve with a large enough effect; inconclusive = small, poorly fitted or top-dose-only effect; inactive = no such curve, though single readings can be large or run the other way; note: nearly all actives have a fitted effect of over 50% in size
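Fission yeast strain RE007, carrying one chromosomally integrated HIV-1 vpr copy, was seeded at OD 0.01 in PMG+AL medium with 23 nL pinned compound. After 24 h at 30 °C and 99% humidity, viability was read by BacTiter-Glo luminescence.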
FMDV inh = foot and mouth disease virus antiviral activity; 410,000 tested, 1.2% active; Potency, µM (doses to about 57.9 µM), without a hit: top-dose activity change, negative = inhibition, hits mostly inhibitors; FMDV antiviral cell-based qHTS; calls by dose curve; tested in HEK293T cells; note: read-out not given here; nearly all actives have a fitted effect of over 45% in size
HCV inh = inhibitors of hepatitis C virus infection; 340,000 tested, 3.4% active; AID 651820; Huh7.5.1 HCVcc-Cre infection, luciferase reporter, 44 h; Potency, µM (top dose mostly 41.8 µM), for the others: at the top dose activity change, negative = inhibition, actives largely listed as inhibitors
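Compounds are dispensed onto cells plated 4 h earlier at 1,000 per well, with HCVcc-Cre virus (about 0.5 moi) added next. Following 44 h of culture, luminescent signal is measured for 15 sec after 15 min with substrate at room temperature.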
* = called active by the depositor; ? = inconclusive; nt = no result shown; [ ] = another dose, or the depositor's remark. Unless noted, calls come from the whole dose curve; as a rule, active = well fitted curve in the direction sought with a large enough effect; inconclusive = small, poorly fitted or top-dose-only effect, or another doubt; inactive = no such curve, though single readings can be large; an effect the other way counts as inactive or inconclusive. % is set by controls: 0 for no effect and ±100 for the full control effect; potency is the fitted concentration of half-maximal effect.

SMILES	LASV entry inh	Sm TGR block	Marburg entry inh	RE007 growth inh	FMDV inh	HCV inh
Cc1onc(-c2ccccc2)c1C(=O)NC(=S)NNC(=O)c1ccccc1O	?	-1%	3.2µM*	6%	?	?
Cc1cc(C(=O)COC(=O)C2=COCCO2)c(C)n1-c1ccccc1	2.2µM*	nt	5.6µM*	6%	?	?
CNC(=O)COc1ccccc1C(=O)Nc1ccc2c(c1)oc1ccccc12	?	-23%	21µM*	11%	14%	?
Cc1ccccc1OCCCCn1c(CO)nc2ccccc21	?	-2%	?	-6%	?	11µM*
Cc1ccc(S(=O)(=O)N2CCC(c3nnc(-c4cccc(C)c4)o3)CC2)cc1	-23%[46.1 µM]	0%	-4%[46.1 µM]	nt	3%	nt
O=C1c2ccccc2C(=O)N1c1ccccc1	nt	nt	nt	-4%	2%	0%
COc1ccc(COC(=O)C2=C(C)NC(=O)NC2c2ccc(F)cc2)cc1 (stereo unspecified)	?	0%	?	6%	25µM*	?
O=C(CSc1nnc(-c2cccnc2)n1Cc1ccco1)N1CCc2ccccc21	-9%	45µM*	1%	8%	5%	-11%
O=C(Cn1cc(SCc2ccc(C(F)(F)F)cc2)c2ccccc21)N1CCOCC1	9%[46.1 µM]	-1%	nt	nt	24%	nt
CCc1ccc2oc(-c3cc(N=Cc4cccc(OC)c4O)ccc3O)nc2c1	6.5µM*	-11%	?	-11%	-43%	8%
COc1ccc(C(=O)NC(=S)NCc2ccccc2)cc1OC	?	nt	?	-3%	-13%	-20%
CC(=NCc1ccco1)c1c(O)n(C)c(=O)n(C)c1=O	-11%	-17%	-9%	3%	-23%	18%
Cc1cccc(C)c1NC(=O)CCCSc1nnc(-c2ccc(F)cc2)n1-c1ccccc1	?	0%	?	nt	?	?
Cc1cccc(S(=O)(=O)N2C[C@@H](O)COC[C@@H]3O[C@H](CC(=O)NCCCN4CCOCC4)CC[C@H]32)c1	nt	nt	nt	-5%	-16%	nt
O=C(Nc1ccc2nn(-c3ccccc3)nc2c1)c1ccc2c(c1)OCCO2	?	-38%	-20%[46.1 µM]	1%	25µM*	7.1µM*
COc1ccc(NC2CC(=O)N(c3cccc(C)c3)C2=O)cc1 (stereo unspecified)	9%	35µM*	22%	-19%	49%	3%
COc1cc(C(=O)NC(c2ccc(Cl)cc2)c2cc(Cl)c3cccnc3c2O)cc(OC)c1OC (stereo unspecified)	?	6%	nt	nt	-22%	nt
O=C(NCc1ccccc1)C1=C[C@H](c2ccc(Br)cc2)C[C@H](OCCCCO)O1	nt	nt	nt	6%	-14%	7%
O=C1/C(=C/C=C/c2ccco2)SC(=S)N1NS(=O)(=O)c1ccccc1	nt	1.8µM*	nt	-12%	-15%	13%
O=C(CCNC(=O)c1ccc([N+](=O)[O-])cc1)NC1CCCc2ccccc21 (stereo unspecified)	?	-8%	2µM*	5%	-1%	10%
Cn1c2c(c(=O)n(C)c1=O)C(c1ccccc1OC(F)F)C1=C(CCCC1=O)N2 (stereo unspecified)	15%	-3%	-3%	4%	15%	2.8µM*
CCOc1ccc(-n2nc3ccc(NC(=O)COc4ccccc4C)cc3n2)cc1	-18%[46.1 µM]	0%	nt	nt	-10%	nt
CCC(=O)Nc1nnc(SCC(=O)NCC2CCCO2)s1 (stereo unspecified)	?	nt	16%	85%	-13%	3.5µM*
CC(C)(C)c1ccc(/C=N/Nc2cccc(C(=O)O)c2)cc1	nt	5%	nt	0%	45µM*	14%
CCc1cc2c(=O)[nH]c(-c3ccccn3)nc2s1	5.6µM*	-7%	6.3µM*	32µM*	?	?
SMILES	LASV entry inh	Sm TGR block	Marburg entry inh	RE007 growth inh	FMDV inh	HCV inh
COc1ccc2c(C)c(CCC(=O)NCCc3ccccc3)c(=O)oc2c1	-3%[46.1 µM]	2%	-13%[46.1 µM]	nt	-8%	nt
OCCNCc1cc(Br)ccc1OCc1ccc(Cl)cc1	-20%	1%	?	16%	?	?
CC(CCN1CCCc2nc(C)c(C)cc21)=NOC[C@@H](O)[C@H]1O[C@@H]2OC(C)(C)O[C@H]2[C@@H]1O	?	nt	-8%[14.2 µM]	nt	nt	nt
CN1CCCC2(CCN(C(=O)c3cc(C(F)(F)F)cc(C(F)(F)F)c3)CC2)C1	nt	nt	nt	nt	-3%	nt
CCOC(=O)c1ccc(CN(Cc2ccc(Br)cc2)S(=O)(=O)c2cccc(Cl)c2C)cc1	?	11%	nt	nt	-25%	nt
COc1cccc(CNC(=O)CC2C(=O)NCCN2CCCc2ccccc2)c1 (stereo unspecified)	nt	-26%	nt	3%	-6%	9%
Cn1c(N)c(C(=O)COC(=O)c2cc(-c3ccco3)nc3ccccc23)c(=O)n(C)c1=O	3%	8.9µM*	2%	-16%	-5%	?
CC1CCc2c(sc3nnn(Cc4ccc(F)cc4)c(=O)c23)C1 (stereo unspecified)	-16%[46.1 µM]	9%	-1%[46.1 µM]	nt	-23%	nt
COc1ccc(NC(=S)NC(=O)c2ccccc2)cn1	nt	35µM*	nt	-9%	41%	-2%
COC(=O)c1ccc(N2C(=O)CC(N3CCC(O)(c4ccc(Br)cc4)CC3)C2=O)cc1 (stereo unspecified)	8%	45µM*	12%	35µM*	?	18%
COc1ccc(C(=O)Nn2c(SCC(=O)NC3CCCCC3)nc3ccccc3c2=O)cc1	?	-26%	?	0%	13µM*	4%
Cc1[nH]c2ccccc2c1/C=N/Nc1cccc(C(=O)O)c1	nt	45µM*	nt	19%	-20%	13%
COc1ccc(OC)c(NC(=O)c2c(NCc3sccc3C)sc3c2CCCCC3)c1	20%[46.1 µM]	20µM*	nt	nt	30%	nt
N#Cc1cccc(NC(=O)N2CC3(CCN(C(=O)c4cc(C(F)(F)F)cc(C(F)(F)F)c4)CC3)C2)c1	nt	nt	nt	nt	-3%	nt
CCOc1ccccc1/C=N/NC(=O)c1c(C)nc2ccc(Br)cn12	nt	11%	nt	-9%	?	-22%
O=C(CCc1ccccc1)NNC(=S)NC(=O)c1ccccc1	-25%	8%	?	?	nt	-2%
CC(C)=CC1C(CO)C1(C)C (stereo unspecified)	nt	nt	nt	nt	-5%	nt
CCN(C(=O)[C@@H]1CCCN1C(=O)c1cccs1)c1nc2cc(Cl)ccc2s1	1%	4%	?	10%	13%	10µM*
Cc1cc(NCCCN)nc(-c2ccccc2O)n1	?	-2%	-1%	-16%	24%	10µM*
O=C(NCC(O)c1ccccc1)c1ccc(Cl)c(S(=O)(=O)N2CCCCC2)c1 (stereo unspecified)	-24%[46.1 µM]	4%	-22%[46.1 µM]	-9%	-13%	10µM*
Cc1ccc(N2C(=O)C3ON(c4ccccc4)C(c4ccncc4)C3C2=O)c(C)c1 (stereo unspecified)	1%	50µM*	-23%	-19%	-8%	-5%
CC(Oc1ccc(Br)cc1)C(=O)Nc1cc(Cl)ccc1N1CCN(C)CC1 (stereo unspecified)	?	3%	8.9µM*	3%	-10%	?
O=C1CC(=O)N(Cc2ccco2)C(=O)N1	14%	?	?	19%	5%	-3%
